S1P2 blocker – antagonists of human S1P2 receptor. O95136. cell-based S1P2 antagonist assay, inhibition at 5 uM. inhibition, % at 5 µM. 97,000 tested, 0.21% active. AID 736; in the data active = inhibition above about 45%;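 also: CRE beta-lactamase reporter cells expressing human S1P2 stimulated with S1P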
Target sequence (O95136 whole entry, looked up): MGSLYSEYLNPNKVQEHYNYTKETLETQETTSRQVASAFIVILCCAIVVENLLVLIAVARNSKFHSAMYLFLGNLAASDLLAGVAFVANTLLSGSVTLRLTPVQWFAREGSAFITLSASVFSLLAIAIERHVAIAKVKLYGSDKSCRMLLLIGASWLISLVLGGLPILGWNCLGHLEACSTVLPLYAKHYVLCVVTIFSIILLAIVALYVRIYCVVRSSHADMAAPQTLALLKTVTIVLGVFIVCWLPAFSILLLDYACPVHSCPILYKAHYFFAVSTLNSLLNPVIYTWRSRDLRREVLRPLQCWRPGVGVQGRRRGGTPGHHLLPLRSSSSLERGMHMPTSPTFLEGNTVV
GALR2 antag – blocks the human galanin receptor 2. 140,000 tested, 0.39% active. GALR2-expressing cells, antagonist mode. O43603. inhibition, % at 4 µM;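 also: cells stimulated with galanin 1-16 at roughly its EC80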
GALR2 ag – agonists of human galanin receptor 2 (GALR2). activation, % (no concentration beside the values). 140,000 tested, 0.48% active. AID 803. GALR2-expressing cells, agonist activation read-out; in the data active = activation above about 5%, passing the limit was not always enough
S1P2 agonist – agonists of human S1P2 receptor | O95136 | S1P2-expressing cell line, agonist reporter read-out | activation, % at 4.5 µM | 97,000 tested, 0.46% active | AID 729; in the data active = activation above about 16%
GALR2 agon conf – confirmation of human galanin receptor 2 (GALR2) agonists; shares compounds with GALR2 ag; GALR2-expressing cells, agonist activation; activation, % at 5.6 µM; 460 tested, 10% active; AID 864; in the data active = activation above about 8.4%
BLA act counter – activates beta-lactamase reporter in GALR2 agonist counterscreen. CHO NFAT-bla reporter, beta-lactamase FRET activation. shares compounds with GALR2 ag. 460 tested, 10% active. activation, % at 5.6 µM;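 active = activation above the screen-wide mean activation plus 3 SD, cut at about 8% in these data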
GALR2 ant conf – GALR2 (human) antagonism confirmed. inhibition, % at 4 µM. 480 tested, 60% active. shares compounds with GALR2 antag. GALR2-expressing cells, antagonist mode, inhibition;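 also: cells stimulated with galanin at about its EC80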
BLA inhib ctr – inhibits beta-lactamase reporter in GALR2 antagonist counterscreen; 480 tested, 36% active; shares compounds with GALR2 antag; AID 867; inhibition, % at 4.2 µM; CHO NFAT-BLA reporter, beta-lactamase FRET, thapsigargin-stimulated;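 active = inhibition above the mean inhibition across tested compounds plus 3 SD, cut at about 27% in these data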
Large screens that a line does not name were inactive (follow-up assays come after a bar, where shown). Sampled rows, rich in hits. Any-hit rate of the full collection: about 1.1%. Rule as the data show it, unless noted: active = inhibition above about 27%; inactive = the rest.

Nc1c(C(=O)NCCc2ccccc2)c2nc3ccccc3nc2n1CCN1CCOCC1	GALR2 ag 25.3, S1P2 agonist 31.3
CCCCc1ccc2[nH]cc(CCN)c2c1	none
CCCCCc1nc2c(c(=O)c3ccccc3n2C)c(=O)n1C1CCCCCC1	GALR2 ag 7.3 (no result: S1P2 blocker, S1P2 agonist)
COc1cc(/C=C/[N+](=O)[O-])ccc1O	GALR2 antag 52 (no result: S1P2 blocker, S1P2 agonist) | GALR2 ant conf 55 | BLA inhib ctr inactive
COc1cc(/C=C(/C)[N+](=O)[O-])ccc1OCc1ccccc1Cl	GALR2 ag 11 (no result: S1P2 blocker, S1P2 agonist) | GALR2 agon conf inactive | BLA act counter inactive
COc1ccc(NC(=S)NC(NC(=O)CF)C(Cl)(Cl)Cl)c([N+](=O)[O-])c1 (centres undefined)	none (no result: S1P2 blocker, S1P2 agonist)
CN(C)CCc1nc2ccccc2c(=O)n1-c1ccccc1	GALR2 ag 32 | GALR2 agon conf inactive | BLA act counter inactive
CCC(C)N1C(=O)/C(=C/c2ccc3c(c2)CCN3CCCCl)C(=O)NC1=S (centres undefined)	none (no result: S1P2 blocker, S1P2 agonist)
CCCNC(=O)c1c(N)n(CC2CCCO2)c2nc3ccccc3nc12 (centres undefined)	none
COCCCn1c(N)c(C(=O)NCCC(C)C)c2nc3ccccc3nc21	GALR2 ag 33, S1P2 agonist 29
CC(=O)OC(C)(C)/C=C/C(=O)[C@](C)(O)[C@H]1[C@H](O)C[C@@]2(C)[C@@H]3CC=C4[C@H](C[C@H](O)C(=O)C4(C)C)[C@]3(C)C(=O)C[C@]12C	GALR2 antag 72 (no result: S1P2 blocker, S1P2 agonist) | GALR2 ant conf 87 | BLA inhib ctr 102
N#Cc1cc2c(nc1SCC(=O)Nc1cc(Cl)ccc1Cl)C1CCN2CC1	none | GALR2 agon conf inactive | BLA act counter inactive
COc1cc2c3cc1Oc1cc(ccc1O)C[C@@H]1c4c(cc(OC)c(O)c4Oc4ccc(cc4)C[C@H]3N(C)CC2)CCN1C	GALR2 ag 9.6 (no result: S1P2 blocker, S1P2 agonist) | GALR2 agon conf 12.2 | BLA act counter inactive
Nc1c(C(=O)NCc2ccco2)c2nc3ccccc3nc2n1CCN1CCOCC1	none
O=[N+]([O-])c1cc(S(=O)(=O)c2ccc(O)c([N+](=O)[O-])c2)ccc1O	none (no result: S1P2 blocker, S1P2 agonist)
CCC1(CCc2ccncc2)C(=O)NC(=O)NC1=O	none
CCCCOCCCn1c(N)c(C(=O)OCCOC)c2nc3ccccc3nc21	none
CN1C(=O)C(=Cc2ccccc2OCc2ccccc2Cl)C(=O)N(C)C1=O	none (no result: S1P2 blocker, S1P2 agonist)
C=CCn1c(O)c(C(C)=NCc2cc(OC)cc(OC)c2)c(=O)[nH]c1=O	none
CN1C2CCC1/C(=C/c1ccccn1)C(=O)/C2=C\c1ccccn1	GALR2 antag 101.9 (no result: S1P2 blocker, S1P2 agonist) | GALR2 ant conf 102.4 | BLA inhib ctr 104.5
CCCCNC(=O)c1c(N)n(Cc2ccc3c(c2)OCO3)c2nc3ccccc3nc12	GALR2 ag 6.8, S1P2 agonist 38
CC(NC1CCCCC1)C(O)C12CC3CC(CC(C3)C1)C2 (centres undefined)	GALR2 ag 19.4 | GALR2 agon conf inactive | BLA act counter inactive
CN[C@H]1C[C@H]2O[C@@](C)([C@H]1OC)n1c3ccccc3c3c4c(c5c6ccccc6n2c5c31)C(=O)NC4	GALR2 antag 104.1 (no result: S1P2 blocker, S1P2 agonist) | GALR2 ant conf 104.9 | BLA inhib ctr 108.5
CCCCCn1c(N)c(C(=O)NCc2cccs2)c2nc3ccccc3nc21	none
Cn1cccc1/C=C1/C(=O)NC(=O)N(Cc2ccccc2)C1=O	GALR2 antag 28.6 (no result: S1P2 blocker, S1P2 agonist) | GALR2 ant conf 36.1 | BLA inhib ctr 65.5
CCCCn1c(N)c(C(=O)NCCN2CCOCC2)c2nc3ccccc3nc21	none
C=CCN1C(=O)NC(=O)/C(=C/c2cccn2C)C1=O	none
CCN(CC)CC(O)c1ccc(C2CCCC2)cc1 (centres undefined)	none (no result: S1P2 blocker, S1P2 agonist)
CCN(CC)C1=NC(=[N+](CC)CC)c2ccccc21	none
CCOP(=O)(OCC)C(NC(C)=O)C(Cl)(Cl)Cl (centres undefined)	none
CCCCn1c(NC(=O)c2ccco2)c(C(=O)OCC)c2nc3ccccc3nc21	none
COc1cccc(-n2c(CN3CCN(C)CC3)nc3ccc([N+](=O)[O-])cc3c2=O)c1	none (no result: S1P2 blocker, S1P2 agonist)
CCOC(=O)c1cc(CC)sc1/N=C/c1c(O)[nH]c(=S)[nH]c1=O	none (no result: S1P2 blocker, S1P2 agonist)
O=C(Nc1ccc(Cl)cc1)Nc1nccs1	S1P2 agonist 53
Nc1c(C(=O)NCCCc2ccccc2)c2nc3ccccc3nc2n1Cc1cccs1	GALR2 ag 32, S1P2 agonist 84
COc1ccc(CCNC(=O)c2c(N)n(CCN3CCOCC3)c3nc4ccccc4nc23)cc1OC	none
Nc1c(C(=O)NCc2ccco2)c2nc3ccccc3nc2n1Cc1ccc(F)cc1	GALR2 ag 28, S1P2 agonist 48
O=c1cc(C(F)(F)F)c2cc3c4c(c2o1)CCCN4CCC3	GALR2 antag 36.1 | GALR2 agon conf inactive | BLA act counter inactive | GALR2 ant conf 32.1 | BLA inhib ctr 43.7
CCC(C)NC(=O)c1c(N)n(CC2CCCO2)c2nc3ccccc3nc12 (centres undefined)	none (no result: S1P2 blocker, S1P2 agonist)
CCOC(=O)c1c(N)n(Cc2ccco2)c2nc3ccccc3nc12	none
CCc1cccc(CC)c1NC(=S)N1CC2CC(C1)c1cccc(=O)n1C2 (centres undefined)	none (no result: S1P2 blocker, S1P2 agonist)
COc1ccc(C[C@@H]2c3cc(O)c(OC)cc3CCN2C)cc1O	none (no result: S1P2 blocker, S1P2 agonist)
O=C(Nc1nc(-c2ccccc2)c(-c2ccccc2)s1)c1ccc(S(=O)(=O)N(CCCl)CCCl)cc1	none (no result: S1P2 blocker, S1P2 agonist)
Nc1c(C(=O)NCc2ccco2)c2nc3ccccc3nc2n1Cc1ccccc1	GALR2 ag 5.1 (no result: S1P2 blocker, S1P2 agonist)
CCC(C)NC(=O)c1c(N)n(Cc2ccc3c(c2)OCO3)c2nc3ccccc3nc12 (centres undefined)	GALR2 ag 84.3, S1P2 agonist 140.0
O=[N+]([O-])c1ccc(C2C3C(c4ccccc4)=NC4(CCCC4)N32)cc1 (centres undefined)	none (no result: S1P2 blocker, S1P2 agonist)
O=C(CCCN1CCC2(CC1)C(=O)NCN2c1ccccc1)c1ccc(F)cc1	GALR2 ag 16 (no result: S1P2 blocker, S1P2 agonist) | GALR2 agon conf 8.8 | BLA act counter 14
COCCNP(=O)(c1ccccc1)c1nc2ccccc2s1 (centres undefined)	GALR2 ag 11.7 | GALR2 agon conf inactive | BLA act counter inactive
CC(=O)OC1(c2ccc(C)cc2)CN2CCC1c1ccccc12 (centres undefined)	GALR2 antag 39 | GALR2 ant conf inactive | BLA inhib ctr inactive
Cn1c(=O)c2c(nc(N/N=C/c3c(O)n(-c4ccccc4)c(=S)[nH]c3=O)n2C)n(C)c1=O	none (no result: S1P2 blocker, S1P2 agonist)
Nc1cc(Cl)c2nonc2c1[N+](=O)[O-]	GALR2 antag 37 (no result: S1P2 blocker, S1P2 agonist) | GALR2 ant conf 35 | BLA inhib ctr inactive
CCCCCCn1c(N)c(C(=O)NCCN2CCOCC2)c2nc3ccccc3nc21	GALR2 ag 20, S1P2 agonist 29

Screening results deposited in PubChem by The Scripps Research Institute Molecular Screening Center.
